DT40 TDP1 CPT: DT40-hTDP1 cell growth loss with CPT. AID 686979. chicken DT40 Tdp1-/-;hTDP1 cells + 20 nM CPT, ATP luminescence, 48 h. Potency, µM (top dose mostly 46.2 µM), inactives show at the highest dose activity change, negative = growth inhibition, hits mostly inhibitors. 12% of 420,000 active; also: nearly all actives have a fitted effect of over 55% in size
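Chicken DT40 Tdp1-/- cells stably complemented with human TDP1 were seeded at 400 cells/well in medium containing 20 nM camptothecin, exposed to pin-transferred compounds, and grown at 37 °C for at least 48 hr. Viability was read as ATP luminescence.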
HT1080 IDH1KD tx: toxicity to HT-1080 IDH1 knockdown cells (counter line); HT-1080 IDH1 knockdown viability, ATP luminescence, 48 h; Potency, µM (titrated, usually from 46.1 µM), inactives show at the highest dose activity, negative = toxicity, most hits filed as cytotoxic; 2% of 360,000 active;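 also: 0% = DMSO wells and -100% = cell-free medium wells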
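After a 2 h attachment period, IDH1KD HT-1080 cells took pin-transferred compound for 48 h at 37 °C; ATP-based luminescence after 10 min room-temperature reagent incubation reported viability.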
HT1080NT lethal: kills 2HG-producing HT-1080-NT fibrosarcoma cells; HT-1080-NT fibrosarcoma viability, CellTiter-Glo ATP luminescence, 48 h; Potency, µM (doses to about 46.1 µM), for the others: top-dose activity, negative = less viability, most hits filed as cytotoxic; 1.6% of 360,000 active; AID 686970;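 also: NT is the 2HG producing partner of a matched IDH1 knockdown line; 0% = DMSO-treated cells and -100% = media-only wells without cells; nearly all actives have a fitted effect of over 55% in size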
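Compounds were tested in concentration-response format on HT-1080-NT cells for 48 hours at 37 degrees C. Cell viability came from CellTiter-Glo luminescence; curves were classified by r2, response magnitude and activity.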
KB-3-1 cytotox: kills parental KB-3-1 adenocarcinoma cells; KB-3-1 viability, CellTiter-Glo ATP luminescence, 72 h; Potency, µM (doses to about 46.1 µM), usual class: cytotoxic; 1.4% of 400,000 active; AID 1347075; also: nearly all actives have a fitted effect of over 60% in size
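KB-3-1 parental drug-naive adenocarcinoma cells in DMEM/10% FBS, incubated 72 h at 37 C with pin-transferred compounds across a concentration series. Viability by CellTiter-Glo luminescence; concentration-response curves fitted after normalization.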
KB-V1 MDR tox: kills drug-selected multidrug resistant KB-V1 cells | Potency, µM (titrated, usually from 46.1 µM), most hits filed as cytotoxic | 3.4% of 400,000 active | KB-V1 MDR cells viability, CellTiter-Glo, 72 h; also: nearly all actives have a fitted effect of over 60% in size
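KB-V1 cells (P-gp-expressing MDR subline of KB-3-1) in phenol-red-free DMEM with 10% FBS were exposed to library compounds over a concentration series for 72 h at 37 degrees C. Viability read by CellTiter-Glo luminescence; concentration-effect curves fitted after normalization.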
DT40 TDP1 no CPT: qHTS for Inhibitors of human tyrosyl-DNA phosphodiesterase 1 (TDP1): qHTS in cells in absence of CPT. DT40 Tdp1-/- hTDP1 cells, no CPT, ATP luminescence, 48 h. 15% of 420,000 active. Potency, µM (series often up to 46.2 µM), without a hit: top-dose activity change, negative = growth inhibition, hits mostly inhibitors; also: nearly all actives have a fitted effect of over 55% in size
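Growth of hTDP1-complemented DT40 Tdp1-knockout cells is measured by ATP luminescence after at least 48 hr compound exposure at 37 °C, with DMSO substituting for the 20 nM CPT used in the parallel screen.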
* hit, by the source's call; i = inactive; u = inconclusive; x = no result given; [ ] = another dose, or the depositor's remark. A selection: hits, their analogues and other compounds. The true share with any hit is near 19%. Calls follow the shape of the dose curve; as a rule, active = well fitted curve in the direction sought with a large enough effect; inconclusive = small, poorly fitted or top-dose-only effect, or another doubt; inactive = no such curve, though single readings can be large; an effect the other way counts as inactive or inconclusive. Unless noted, % is scaled to controls: 0 for no effect and ±100 for the full control effect; potency is read from the fitted curve at half-maximal effect.

SMILES | DT40 TDP1 CPT | HT1080 IDH1KD tx | HT1080NT lethal | KB-3-1 cytotox | KB-V1 MDR tox | DT40 TDP1 no CPT
CCCc1nc2ccc(C)cn2c1Cc1ccc(OC)cc1C | 13µM* | -29% | -25% | i | i | 23µM*
COc1ccc(C2C(C(=O)NCc3ccccc3)=C(C)Nc3ncnn32)cc1OC (centres undefined) | 11% | 8% | 13% | i | u | 6%
CCC(=Nc1ccccc1OC)C1=C(O)CC(c2ccccc2)CC1=O (centres undefined) | 6.5µM* | 14% | 16% | u | i | 5.8µM*
CCN(CC)S(=O)(=O)c1ccc(N2CCCCS2(=O)=O)cc1 | -15% | x | x | i | i | -23%
Cn1c(=O)c(-c2cccs2)nc2cnc(OCc3ccccc3)nc21 | 9% | x | x | x | x | 7%
O=C(c1cc2nc(-c3ccco3)cc(C(F)(F)F)n2n1)N1CCN(c2ccccn2)CC1 | 26µM* | 3% | -7% | i | u | 13µM*
CC(C)OCCCN1CN(S(=O)(=O)c2ccccc2)c2nc3ccccc3nc21 | -13% | 8% | 4% | i | i | u
CCc1ccc(/C=N/NC(=O)c2c[nH]c3ccccc23)s1 | 21µM* | -8% | -5% | i | u | -20%
COC(=O)[C@]12CCCCC=C1N(Cc1ccc(Cl)cc1Cl)C(=O)[C@H](CC(=O)NCC13CC4CC(CC(C4)C1)C3)C2 | 2% | 0% | 16% | i | i | -18%
O=C(Nc1ccc(F)cc1)N(CCCN1CCOCC1)Cc1cc2cc3c(cc2[nH]c1=O)OCCO3 | 8.2µM* | -8% | -15% | u | i | u
O=C(Nc1nc2ccccc2s1)c1ccccc1[N+](=O)[O-] | -19% | -5% | -15% | i | i | 6%
CCSc1ncc(Cl)c(C(=O)Nc2ccc(S(=O)(=O)N3CCC(C)CC3)cc2)n1 | 15µM* | x | x | u | i | 5.8µM*
O=S(=O)(c1ccc(=S)[nH]c1)N1CCN(Cc2ccccc2)CC1 | u | 1% | -8% | i | i | u
N#CC1=C(SCC(=O)c2ccccc2)NC2=C(C(=O)CCC2)C1c1ccco1 (centres undefined) | 2.9µM* | 4.6µM* | u | 18µM* | u | 2.6µM*
Clc1cccc(CON/C=N/c2ncnc3sccc23)c1 | 18µM* | -3% | -23% | i | u | 10µM*
C(=N\n1cnnc1)/c1ccccn1 | -5% | 1% | 4% | i | i | -13%
COc1ccccc1C(N)=S | 0% | 6% | 1% | i | i | -8%
O=C(CSc1ccc(F)cc1)NC12CC3CC(CC(C3)C1)C2 | u | -16% | 5% | i | i | u
O=C(COc1cccc2c1CCN(Cc1ccc(Br)cc1)C2=O)NCc1ccco1 | 18µM* | -2% | -5% | u | 2.6µM* | 23µM*
O=C(CCl)Nc1cn(-c2ccccc2)nc1-c1ccccc1 | 2.9µM* | -29% | u | u | 21µM* | 3.7µM*

Source: PubChem BioAssay
